The full list was thinned out, with hits kept by preference.
Dicer processing: inhibitors of Dicer pre-microRNA processing, primary screen, biochemical, cat-ELCCA, chemiluminescence. Endoribonuclease Dicer (Homo sapiens), Q9UPY3. z-score at 25 µM. AID 1347074, 2019. 6% of 47,000 active. cat-ELCCA pre-miR-21 Dicer processing; hits give high values; in the data active means z-score above about 3, passing the limit was not always enough;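 further: higher signal means more uncleaved substrate so more Dicer inhibition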
Numbers stand for hits.

For COC(=O)C1=C(O)CSC1=Nc1ccccc1F the results were Dicer processing inactive.
`CCOC(=O)CSc1nc2nc(C)cc(C)c2c(=O)[nH]1` gave Dicer processing inactive.
`CCC(=O)N1c2ccccc2N=C(c2ccccc2)CC1c1ccccc1` (configuration not stated) gave Dicer processing inactive.
For CN(C)c1ccc(/C=C/c2nc3ccccc3c(=O)[nH]2)cc1 the results were Dicer processing 5.45.
`CC(C)(C)C(=O)c1cn(CC(=O)N2CCc3ccccc32)c2ccccc12` gave Dicer processing inactive.
Clc1cc(Cl)cc(-c2nnc(N3CCCC3)o2)c1 was read as Dicer processing inactive.
For Cn1cc([N+](=O)[O-])c(C(=O)Nc2ccc(Cl)cc2)n1 the results were Dicer processing inactive.
CC(C)c1nc2sc3c(NCCCN(C)C)ncnc3c2c2c1COC(C)(C)C2 was read as Dicer processing inactive.
N#Cc1cnc(SCc2ccc(Cl)cc2)nc1N was read as Dicer processing inactive.
Screening Cn1c2c(c(=O)n(C)c1=O)C(c1cccc(OC(=O)c3ccccc3)c1)C1=C(N2)c2ccccc2C1=O (configuration not stated) returned Dicer processing inactive.
`CN(C)c1ccc(C2CC(=O)c3ccccc3N2)cc1` (configuration not stated) gave Dicer processing inactive.
For CCOC(=O)NNC(=S)Nc1ccccc1OC the results were Dicer processing inactive.
For Cc1ccc(/C(O)=C2/C(=O)C(=O)N(CCN3CCOCC3)C23C(=O)N(C)c2ccccc23)cc1F (configuration not stated) the results were Dicer processing 4.18.
`O=C(O)CCCNCc1cccc2ccccc12` gave Dicer processing inactive.
`Cc1cccc(-n2ncc3ccccc3c2=O)c1` gave Dicer processing 4.25.
Screening CCOC(=O)/C(C#N)=C/c1cn(-c2ccccc2)nc1-c1ccc(Cl)cc1 returned Dicer processing inactive.
Screening CCOC(=O)C(=O)N1c2ccccc2Sc2ccccc21 returned Dicer processing inactive.
For CCN1C(=O)C(NC(C)=O)c2cc(C)cc(C)c21 (configuration not stated) the results were Dicer processing inactive.
Screening COC(=O)c1ccc(-n2ncnc2-c2cccc(Br)c2)cc1 returned Dicer processing inactive.
COc1ccc(-c2cn3cccc(OCc4ccc(Cl)c(Cl)c4)c3n2)cc1 was read as Dicer processing inactive.
CC1CN(Cc2c(O)ccc3c(=O)c(-c4ccccc4)coc23)CC(C)O1 (configuration not stated) was read as Dicer processing inactive.
`Fc1ccc(NCc2cccnc2)cc1` gave Dicer processing 3.2.
S=c1[nH]ccn1-c1cc(Cl)ccc1Cl was read as Dicer processing inactive.
Screening O=C1CC(c2cccc(O)c2)Nc2ccc3ccccc3c21 (configuration not stated) returned Dicer processing inactive.
Screening CCOc1cccc(=O)c2c(C)n(-c3ccc(C(=O)O)cc3)c(C)c12 returned Dicer processing 10.
For COC(=O)C1=C(C)NC2=C(C(=O)CC(C)(C)C2)C1c1ccc(OC)cc1OC (configuration not stated) the results were Dicer processing inactive.
For O=C(O)c1ccc2c(=O)n3c4ccc(Cl)cc4nc3c3ccc(C(=O)O)c1c23 the results were Dicer processing inactive.
Cn1nc(CC(=O)Nc2nnc(SCC(=O)c3ccccc3)s2)c2ccccc2c1=O was read as Dicer processing inactive.
Cn1c(-c2ccc(F)cc2)cnc1NCc1ccccc1Cl was read as Dicer processing inactive.
Screening Cc1ccc(N2CC(O)=C(c3nc4ccccc4c(=O)[nH]3)C2=N)c(C)c1 returned Dicer processing inactive.
`COC(=O)COc1ccc(C2C(C(=O)OC)=C(C)NC3=C2C(=O)c2ccccc23)cc1` (configuration not stated) gave Dicer processing inactive.
C=CCOc1ccc(C2c3c(oc4ccccc4c3=O)C(=O)N2c2ccccn2)cc1 (configuration not stated) was read as Dicer processing 4.08.
For CCOC(=S)SCc1c(F)cccc1Cl the results were Dicer processing 4.3.
`Clc1ccc(SCc2nsc(Sc3ccc(Cl)cc3)n2)cc1` gave Dicer processing inactive.
`Cc1ccnc(Nc2nc(-c3ccc(O)cc3)cs2)c1` gave Dicer processing inactive.
`Cc1ccc(C(=O)COC(=O)c2ccc3nc(C)c(C)nc3c2)cc1` gave Dicer processing inactive.
For COc1ccc(Cl)cc1NC(C)=O the results were Dicer processing inactive.
For COc1ccc(-c2nnc(SCc3ccc(Cl)cc3)o2)cc1 the results were Dicer processing inactive.
Screening CSc1ccc(C2c3c(oc4ccc(C)cc4c3=O)C(=O)N2c2ccccn2)cc1 (configuration not stated) returned Dicer processing inactive.
Cn1nc(CC(=O)Nc2nnc(SCCC(=O)Nc3ccccc3)s2)c2ccccc2c1=O was read as Dicer processing inactive.
`O=C(CSc1n[nH]c(=O)n1-c1cccc(F)c1)Nc1ccc(Cl)cc1` gave Dicer processing inactive.
CC1=NN(c2ccccc2)C(=O)/C1=C1/SC(C(=O)c2ccccc2)=NN1c1ccccc1 was read as Dicer processing inactive.
`O=C(CSc1nc2ccccc2s1)Nc1nccs1` gave Dicer processing inactive.
`Cc1ccccc1-c1nc(NC(=O)CSc2ncnc3sc(C)c(C)c23)ns1` gave Dicer processing 3.
`O=C(NCc1ccc(Cl)cc1)c1nn2c(C(F)(F)F)cc(-c3ccco3)nc2c1Cl` gave Dicer processing 4.2.
`CC1(C)CC(=O)C2=C(C1)Nc1cc3c(cc1C2c1ccc(Br)cc1)OCO3` (configuration not stated) gave Dicer processing 4.74.
For O=C1CCCC2=C1C(c1ccccc1Cl)c1c([nH]n(-c3ccccc3)c1=O)N2 (configuration not stated) the results were Dicer processing inactive.
Screening COc1ccc(C2=NN3C(C2)c2cc(Br)ccc2OC3c2cccnc2)cc1 (configuration not stated) returned Dicer processing 4.2.
CCOCCOC(=O)C1=C(C)NC2=C(C(=O)CC(C)(C)C2)C1c1ccc(CC)cc1 (configuration not stated) was read as Dicer processing inactive.
Screening CCOc1cc(C2Nc3c(C)cccc3-c3cc(C)nn32)ccc1O (configuration not stated) returned Dicer processing 3.6.
COc1cccc(-c2cnc(NCc3cc(Br)ccc3F)n2C)c1 was read as Dicer processing inactive.
`COC(=O)Nc1c(-c2ccccc2)nc2ccccn12` gave Dicer processing inactive.
For CSc1nc2ccccc2[nH]1 the results were Dicer processing inactive.
`CSc1nc2ccc(NC(=O)c3ccccc3C(F)(F)F)cc2s1` gave Dicer processing inactive.
Screening O=C(c1cccs1)N1CCc2ccccc2C1 returned Dicer processing 3.66.

High-throughput results from PubChem BioAssay.
